According to PubChem BioAssay (EPA / NIEHS):
Values joined by “and” are separate entries in the source; they are usually repeats but may differ in a detail not shown here. Identical values can stand only once. Where a structure was tested more than once in an assay, its records may differ in their call. Active and inactive are the calls of the source. The calls were made as follows: active = hit-call score of the fitted dose curve at least 0.9, where 1 is the maximum; inactive = score below 0.9.

Experiments:
[1] = biological target: Bile acid receptor (Homo sapiens) (UniProt Q96RI1); assay: ATG_IR1_CIS: Attagene CIS-FACTORIAL HepG2 Assay for human Nuclear Receptor Subfamily 1 Group H Member 4 (NR1H4), IR1 submotif (AID 2282946); settings: IR1 reporter transcription, actives raise or lower the signal
How it was run: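 Fluorescence of capillary-separated, HpaI-digested RT-PCR reporter products gave IR1-element mRNA induction in HepG2 cells 24 h after dosing. Endogenous transcription factors drove the cis-regulated reporters; activity was fitted bidirectionally against DMSO.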

[2] = ATG_GRE_CIS: Attagene CIS-FACTORIAL HepG2 Assay for human Glucocorticoid Response Elements (GRE) (AID 2282947); settings: HepG2 GRE cis-reporter, Attagene multiplex mRNA; actives raise or lower the signal
How it was run: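 Read-out: fluorescent reporter-transcript fragments separated by capillary electrophoresis after RT-PCR. Transiently transfected HepG2 cells carrying cis-element-driven reporter units were dosed for 24 h; gain or loss of signal fitted against DMSO control.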

[3] = ATG_ISRE_CIS: Attagene CIS-FACTORIAL HepG2 Assay for human Interferon Regulatory Factor 1 (IRF1) binding to an Interferon-Stimulated Response Element (ISRE) (AID 2282948); settings: HepG2 ISRE cis-reporter (Attagene), mRNA transcription readout; actives raise or lower the signal
How it was run: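 Signal reflects induction or loss of ISRE-linked reporter mRNA in transiently transfected HepG2 cells after a 24 h treatment, detected by fluorescent RT-PCR fragments on capillary electrophoresis and normalised to DMSO.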

[4] = ATG_M_32_CIS: Attagene CIS-FACTORIAL HepG2 Assay for M32 Transcription Factor (Internal Marker) (AID 2282949); settings: HepG2 Attagene cis-factorial M32 reporter, mRNA; actives raise or lower the signal;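 also: background control marker of the multiplexed CIS panel rather than a real target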
How it was run: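 Transient MRTU transfection of HepG2; 24 h compound treatment; TriZol RNA, oligo(dT) RT, reporter PCR, 6-FAM primer extension, HpaI cut, CE. Gain/loss of signal vs DMSO.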

[5] = ATG_M_06_CIS: Attagene CIS-FACTORIAL HepG2 Assay for M06 Transcription Factor (Internal Marker) (AID 2282950); settings: HepG2 Attagene CIS-FACTORIAL M06 internal marker reporter; actives raise or lower the signal
How it was run: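 Serves as a background control readout. Transfected HepG2 exposed to compounds for 24 h, then reporter transcripts quantified by fluorescent RT-PCR and capillary electrophoresis. Both directions fitted against DMSO baseline.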

[6] = biological target: Hypoxia-inducible factor 1-alpha (Homo sapiens) (UniProt Q16665); assay: ATG_HIF1a_CIS: Attagene CIS-FACTORIAL HepG2 Assay for human Hypoxia Inducible Factor 1 (HIF1A) (AID 2282951); settings: HepG2 Attagene cis-factorial HIF1a reporter transcription; actives raise or lower the signal
How it was run: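 HepG2, transient cis-reporter library, 24 h dosing. RNA → RT (oligo dT) → PCR → 6-FAM primer extension → HpaI → CE. Bidirectional curve fit vs DMSO.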

[7] = biological target: Hepatocyte nuclear factor 6 (Homo sapiens) (UniProt Q9UBC0); assay: ATG_HNF6_CIS: Attagene CIS-FACTORIAL HepG2 Assay for human Hepatocyte Nuclear Factor 6 (HNF6) (AID 2282952); settings: HepG2 Attagene cis-factorial HNF6 reporter transcription; actives raise or lower the signal
How it was run: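 Using cis-element reporters in HepG2 liver cells, the assay tracks endogenous factor-driven transcription 24 h post-dosing. Signal comes from 6-FAM-labelled, HpaI-digested RT-PCR fragments, with gain or loss scored against DMSO.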

[8] = biological target: Heat shock factor protein 1 (Homo sapiens) (UniProt Q00613); assay: ATG_HSE_CIS: Attagene CIS-FACTORIAL HepG2 Assay for human Heat Shock Transcription Factor 1 (HSE) (AID 2282953); settings: HepG2 HSE cis-reporter, Attagene RNA transcription; actives raise or lower the signal
How it was run: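 Endogenous transcription factor activity in transiently transfected HepG2, read as reporter mRNA by RT-PCR with fluorescent capillary electrophoresis after 24 h. Gain or loss of signal fitted versus DMSO baseline.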

[9] = ATG_MRE_CIS: Attagene CIS-FACTORIAL HepG2 Assay for human Metal Responsive Element (MRE) (AID 2282954); settings: HepG2 MRE cis-reporter transcription, Attagene multiplex; actives raise or lower the signal
How it was run: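 RT-PCR/capillary electrophoresis readout of reporter mRNA, 24 h post-dosing, in HepG2 cells transfected with multiplexed cis-regulated reporter constructs. Gain or loss of signal fitted bidirectionally against DMSO baseline.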

[10] = biological target: Paired box protein Pax-6 (Homo sapiens) (UniProt P26367); assay: ATG_Pax6_CIS: Attagene CIS-FACTORIAL HepG2 Assay for human Paired Box 6 (PAX6) (AID 2282956); settings: HepG2 CIS-FACTORIAL PAX6 reporter transcription, RNA readout; actives raise or lower the signal
How it was run: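 Values derive from bidirectional curve fitting of reporter mRNA signal relative to DMSO. HepG2 cells bearing transfected cis-regulated MRTUs were exposed for 24 h; transcripts were read by RT-PCR and capillary electrophoresis.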

[11] = ATG_PXRE_CIS: Attagene CIS-FACTORIAL HepG2 Assay for human Pregnane X Receptor Element (PXRE) (AID 2282957); settings: HepG2 Attagene CIS-FACTORIAL PXRE reporter, mRNA; actives raise or lower the signal
How it was run: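 Using HepG2 transfected with multiple reporter transcription units, endogenous factor-driven transcription was scored as reporter mRNA after 24 h exposure.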

[12] = ATG_PPRE_CIS: Attagene CIS-FACTORIAL HepG2 Assay for human Peroxisome Proliferator-activated Response Element (PPRE) (AID 2282958); settings: HepG2 PPRE cis-element reporter, Attagene transcription factor profiling; actives raise or lower the signal
How it was run: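 Transcript-level reporter induction in transfected HepG2 cells after 24 h chemical exposure, quantified by fluorescence from RT-PCR products separated by capillary electrophoresis.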

[13] = ATG_RORE_CIS: Attagene CIS-FACTORIAL HepG2 Assay for human RAR-related Orphan Receptor Element (RORE) (AID 2282959); settings: HepG2 Attagene cis-factorial RORE reporter, mRNA; actives raise or lower the signal
How it was run: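 Multiplexed reporter assay measuring mRNA induction from a cis promoter element in transiently transfected HepG2 cells after 24 h treatment. Detection via RT-PCR and capillary electrophoresis fluorescence; DMSO serves as baseline.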

[14] = ATG_Sox_CIS: Attagene CIS-FACTORIAL HepG2 Assay for human SRY-box transcription factor (SOX) (AID 2282960); settings: HepG2 Attagene cis-factorial SOX reporter, mRNA; actives raise or lower the signal
How it was run: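 Cells were transfected with reporter constructs under cis-regulatory promoters, then exposed to chemicals for 24 h. Reporter transcripts were quantified by fluorescence after RT-PCR and capillary electrophoresis; activity was fitted in both directions against DMSO.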

[15] = biological target: Transcription factor Sp1 (Homo sapiens) (UniProt P08047); assay: ATG_Sp1_CIS: Attagene CIS-FACTORIAL HepG2 Assay for human Specificity Protein 1 (Sp1) (AID 2282961); settings: HepG2 Sp1 cis-reporter transcription, actives raise or lower the signal
How it was run: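 Measures mRNA induction of an Sp1-linked reporter in HepG2 cells 24 h post-dosing. Multiplexed reporters read by RT-PCR and capillary electrophoresis; DMSO serves as negative control and baseline.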

[16] = ATG_SREBP_CIS: Attagene CIS-FACTORIAL HepG2 Assay for human Sterol Regulatory Element Binding (SREBP) (AID 2282962); settings: HepG2 Attagene cis-factorial SREBP reporter, mRNA; actives raise or lower the signal
How it was run: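 Values derive from bidirectional curve fitting with DMSO as baseline. The underlying measurement is reporter mRNA from cis-element-regulated units in transiently transfected HepG2, quantified by RT-PCR and capillary electrophoresis after 24 h exposure.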

[17] = biological target: Signal transducer and activator of transcription 3 (Homo sapiens) (UniProt P40763); assay: ATG_STAT3_CIS: Attagene CIS-FACTORIAL HepG2 Assay for human Signal Transducer and Activator of Transcription 3 (STAT3) (AID 2282963); settings: HepG2, Attagene cis-factorial STAT3 reporter transcription; actives raise or lower the signal
How it was run: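 Readout: fluorescent reporter mRNA fragments resolved by capillary electrophoresis. Setup: HepG2 transfected with MRTUs reporting endogenous transcription-factor activity, dosed 24 h. Gain or loss of signal fitted bidirectionally against DMSO control.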

[18] = ATG_TA_CIS: Attagene CIS-FACTORIAL HepG2 Assay for human TA Basal Promoter (AID 2282964); settings: HepG2 Attagene CIS-factorial TA basal promoter reporter; actives raise or lower the signal
How it was run: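 Background-control readout: TA basal promoter reporter mRNA, fitted in both directions relative to DMSO. Measured by RT-PCR and capillary electrophoresis 24 hours after treating HepG2 human liver cells transiently carrying multiplexed cis-regulated reporter constructs.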

[19] = ATG_PBREM_CIS: Attagene CIS-FACTORIAL HepG2 Assay for human Phenobarbital-responsive Enhancer Module (PBREM) (AID 2282955); settings: HepG2 PBREM cis-reporter, Attagene multiplexed transcription; actives raise or lower the signal
How it was run: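 HepG2, transient MRTU transfection, 24 h dosing; RNA → oligo(dT) RT → PCR → 6-FAM extension → HpaI → CE. Bidirectional fit vs DMSO.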

[20] = ATG_TCF_b_cat_CIS: Attagene CIS-FACTORIAL HepG2 Assay for human T-Cell-Factor with beta-catenin (TCF/b-cat) (AID 2282965); settings: HepG2 TCF/beta-catenin cis-reporter transcription, actives raise or lower the signal
How it was run: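 Cells of the HepG2 line carry transiently transfected reporter units whose promoters respond to endogenous factors. Twenty-four hours post-dosing, reporter mRNA induction is measured by fluorescent RT-PCR and capillary electrophoresis, with DMSO as baseline.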

Measured: AC50

Sequence of Bile acid receptor (Homo sapiens) (Q96RI1 whole entry, looked up): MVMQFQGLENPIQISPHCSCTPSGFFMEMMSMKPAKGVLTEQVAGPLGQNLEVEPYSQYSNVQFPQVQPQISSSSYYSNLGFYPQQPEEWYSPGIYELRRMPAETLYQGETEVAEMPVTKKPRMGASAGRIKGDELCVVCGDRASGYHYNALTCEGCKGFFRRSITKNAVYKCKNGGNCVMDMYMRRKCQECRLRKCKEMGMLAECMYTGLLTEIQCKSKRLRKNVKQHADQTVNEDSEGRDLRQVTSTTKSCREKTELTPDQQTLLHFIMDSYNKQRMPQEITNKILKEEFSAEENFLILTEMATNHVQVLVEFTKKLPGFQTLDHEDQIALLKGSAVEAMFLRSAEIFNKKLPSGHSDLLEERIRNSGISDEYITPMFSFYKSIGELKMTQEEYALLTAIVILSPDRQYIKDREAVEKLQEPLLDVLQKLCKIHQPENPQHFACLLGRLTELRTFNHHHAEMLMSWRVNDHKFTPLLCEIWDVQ
Sequence of Transcription factor Sp1 (Homo sapiens) (P08047 whole entry, looked up): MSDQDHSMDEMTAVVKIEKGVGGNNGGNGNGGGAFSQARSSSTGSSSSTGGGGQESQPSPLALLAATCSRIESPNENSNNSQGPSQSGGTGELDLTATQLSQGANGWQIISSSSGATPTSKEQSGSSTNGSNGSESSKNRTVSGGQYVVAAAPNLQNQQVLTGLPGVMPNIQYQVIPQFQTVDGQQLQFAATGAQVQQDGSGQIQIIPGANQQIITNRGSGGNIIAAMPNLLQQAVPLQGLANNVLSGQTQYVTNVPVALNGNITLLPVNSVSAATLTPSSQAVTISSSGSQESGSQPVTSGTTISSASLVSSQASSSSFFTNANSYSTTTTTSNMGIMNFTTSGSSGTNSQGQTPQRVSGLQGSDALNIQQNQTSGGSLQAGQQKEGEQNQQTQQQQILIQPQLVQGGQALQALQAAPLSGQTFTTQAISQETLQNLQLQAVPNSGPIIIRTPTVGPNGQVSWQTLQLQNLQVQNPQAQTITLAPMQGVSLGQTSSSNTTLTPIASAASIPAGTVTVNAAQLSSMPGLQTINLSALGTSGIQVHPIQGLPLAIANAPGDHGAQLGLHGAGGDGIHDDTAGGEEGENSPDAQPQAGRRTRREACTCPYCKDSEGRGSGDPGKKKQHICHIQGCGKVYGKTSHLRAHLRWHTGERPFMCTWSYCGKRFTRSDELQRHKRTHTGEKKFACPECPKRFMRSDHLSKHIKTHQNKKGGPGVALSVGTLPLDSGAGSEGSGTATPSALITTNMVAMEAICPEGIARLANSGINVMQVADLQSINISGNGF
Sequence of Signal transducer and activator of transcription 3 (Homo sapiens) (P40763 whole entry, looked up, the tested form may be a part): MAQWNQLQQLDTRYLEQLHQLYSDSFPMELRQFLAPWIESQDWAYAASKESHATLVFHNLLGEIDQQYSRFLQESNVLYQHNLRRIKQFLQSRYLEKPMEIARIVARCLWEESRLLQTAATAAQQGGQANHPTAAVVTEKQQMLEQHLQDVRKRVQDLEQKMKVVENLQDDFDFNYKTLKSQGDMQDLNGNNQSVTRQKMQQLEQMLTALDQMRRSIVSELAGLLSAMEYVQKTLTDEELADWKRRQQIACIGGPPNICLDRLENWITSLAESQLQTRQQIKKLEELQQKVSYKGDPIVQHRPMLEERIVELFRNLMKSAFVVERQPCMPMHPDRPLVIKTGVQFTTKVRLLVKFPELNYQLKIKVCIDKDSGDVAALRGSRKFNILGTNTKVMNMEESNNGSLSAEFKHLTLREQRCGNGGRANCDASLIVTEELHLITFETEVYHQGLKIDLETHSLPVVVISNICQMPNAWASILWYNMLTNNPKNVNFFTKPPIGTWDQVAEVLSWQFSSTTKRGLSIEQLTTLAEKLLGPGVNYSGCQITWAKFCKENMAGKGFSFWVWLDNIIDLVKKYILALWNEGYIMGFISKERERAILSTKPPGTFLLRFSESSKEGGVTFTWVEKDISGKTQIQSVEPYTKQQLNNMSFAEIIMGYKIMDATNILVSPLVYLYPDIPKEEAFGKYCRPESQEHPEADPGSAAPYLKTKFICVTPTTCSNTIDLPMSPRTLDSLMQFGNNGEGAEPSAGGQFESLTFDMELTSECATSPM
Sequence of Hypoxia-inducible factor 1-alpha (Homo sapiens) (Q16665 whole entry, looked up): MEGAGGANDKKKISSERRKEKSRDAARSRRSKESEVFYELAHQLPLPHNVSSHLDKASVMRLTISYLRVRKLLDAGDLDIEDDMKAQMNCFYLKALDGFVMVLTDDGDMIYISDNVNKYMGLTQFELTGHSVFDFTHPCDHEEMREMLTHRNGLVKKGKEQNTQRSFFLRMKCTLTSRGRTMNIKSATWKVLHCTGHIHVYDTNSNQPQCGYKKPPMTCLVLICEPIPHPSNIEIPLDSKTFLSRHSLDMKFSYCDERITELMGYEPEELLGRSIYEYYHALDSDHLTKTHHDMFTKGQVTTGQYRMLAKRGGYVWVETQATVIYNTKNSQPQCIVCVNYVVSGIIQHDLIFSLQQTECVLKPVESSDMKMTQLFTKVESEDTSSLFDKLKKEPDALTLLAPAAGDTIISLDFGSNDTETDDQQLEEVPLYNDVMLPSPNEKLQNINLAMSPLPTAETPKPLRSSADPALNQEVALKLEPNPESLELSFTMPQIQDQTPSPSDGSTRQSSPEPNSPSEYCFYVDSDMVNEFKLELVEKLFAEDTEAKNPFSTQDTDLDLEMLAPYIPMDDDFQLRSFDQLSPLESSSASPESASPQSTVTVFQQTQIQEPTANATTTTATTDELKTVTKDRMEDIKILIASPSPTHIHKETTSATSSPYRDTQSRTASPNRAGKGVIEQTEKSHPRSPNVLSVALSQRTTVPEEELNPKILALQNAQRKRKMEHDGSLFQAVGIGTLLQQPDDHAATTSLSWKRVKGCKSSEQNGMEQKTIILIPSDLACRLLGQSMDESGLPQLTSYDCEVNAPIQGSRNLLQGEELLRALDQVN
Sequence of Paired box protein Pax-6 (Homo sapiens) (P26367 whole entry, looked up): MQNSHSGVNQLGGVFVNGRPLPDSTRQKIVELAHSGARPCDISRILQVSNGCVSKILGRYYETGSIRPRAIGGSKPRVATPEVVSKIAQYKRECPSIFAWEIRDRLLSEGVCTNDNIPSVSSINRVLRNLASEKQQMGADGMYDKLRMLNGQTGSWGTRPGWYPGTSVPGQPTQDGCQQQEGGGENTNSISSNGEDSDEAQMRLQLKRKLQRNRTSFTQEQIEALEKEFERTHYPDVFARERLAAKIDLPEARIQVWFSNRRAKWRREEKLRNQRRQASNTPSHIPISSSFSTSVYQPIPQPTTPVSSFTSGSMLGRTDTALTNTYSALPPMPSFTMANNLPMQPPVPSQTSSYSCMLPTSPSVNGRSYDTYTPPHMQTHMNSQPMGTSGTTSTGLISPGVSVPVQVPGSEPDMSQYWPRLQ
Sequence of Hepatocyte nuclear factor 6 (Homo sapiens) (Q9UBC0 whole entry, looked up, the tested form may be a part): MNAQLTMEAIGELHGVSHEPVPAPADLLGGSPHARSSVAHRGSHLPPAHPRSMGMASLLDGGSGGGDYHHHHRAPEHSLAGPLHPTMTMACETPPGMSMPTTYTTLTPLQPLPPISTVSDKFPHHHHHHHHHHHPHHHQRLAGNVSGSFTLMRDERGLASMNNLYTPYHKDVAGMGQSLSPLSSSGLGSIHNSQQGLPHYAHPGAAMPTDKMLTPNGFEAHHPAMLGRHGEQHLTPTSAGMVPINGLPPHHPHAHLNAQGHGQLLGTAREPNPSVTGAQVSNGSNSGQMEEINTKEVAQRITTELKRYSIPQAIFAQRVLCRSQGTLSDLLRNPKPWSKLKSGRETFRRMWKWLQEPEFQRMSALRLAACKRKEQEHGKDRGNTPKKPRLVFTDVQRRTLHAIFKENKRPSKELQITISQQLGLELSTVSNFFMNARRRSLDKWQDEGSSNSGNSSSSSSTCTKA
Sequence of Heat shock factor protein 1 (Homo sapiens) (Q00613 whole entry, looked up): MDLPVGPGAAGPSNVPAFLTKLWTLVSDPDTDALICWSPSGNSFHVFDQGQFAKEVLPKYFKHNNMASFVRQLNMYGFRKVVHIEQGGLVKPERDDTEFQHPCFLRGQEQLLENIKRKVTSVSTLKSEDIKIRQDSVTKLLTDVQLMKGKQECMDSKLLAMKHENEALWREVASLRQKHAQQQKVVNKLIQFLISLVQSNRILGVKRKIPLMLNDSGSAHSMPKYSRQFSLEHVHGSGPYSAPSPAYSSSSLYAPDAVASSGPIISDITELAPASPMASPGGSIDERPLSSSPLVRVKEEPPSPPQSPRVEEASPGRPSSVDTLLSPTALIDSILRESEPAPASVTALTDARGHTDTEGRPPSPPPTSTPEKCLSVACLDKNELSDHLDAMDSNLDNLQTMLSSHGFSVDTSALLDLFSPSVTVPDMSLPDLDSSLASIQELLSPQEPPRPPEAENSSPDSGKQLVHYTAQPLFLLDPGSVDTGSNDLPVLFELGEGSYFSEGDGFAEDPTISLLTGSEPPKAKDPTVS

CCCC(=O)OCCC(C)C
not listed: [19] | [20]
inactive: all other assays above

CC(C)(c1cc(Br)c(O)c(Br)c1)c1cc(Br)c(O)c(Br)c1
inactive: [1] | [2] | [3] | [4] | [5] | [6] | [7] | [19] | [17] | [18]
active: [1] 16.3 µM | [3] 44.8 µM | [6] 47.1 µM | [8] 49.8 µM and 49.3 µM | [9] 46.7 µM and 48.6 µM | [10] 46 µM and 42.9 µM | [11] 7.93 µM and 8.01 µM | [14] 41.4 µM and 43.4 µM | [15] 39.3 µM and 31.9 µM | [16] 31.7 µM and 23 µM | [18] 23.2 µM | [20] 42.6 µM and 22.7 µM

Cc1cc2c(cc1C(F)(F)F)N(C(=O)Nc1ccc(Oc3cccnc3C)nc1)CC2
not listed: [13] | [20]
inactive: all other assays above

O=c1c(-c2ccc(O)cc2)coc2cc(O)cc(O)c12
inactive: [1] | [2] | [3] | [4] | [5] | [6] | [7] | [8] | [19] | [10] | [11] | [12] | [14] | [15] | [17] | [18]
active: [1] 10.4 µM and 10.6 µM | [19] 43.7 µM | [11] 27.9 µM | [12] 14.7 µM and 66.3 µM and 50 µM | [15] 58.4 µM and 80.7 µM | [16] 28.2 µM [middle of 4 runs]

Cc1oc2c(NC(=O)c3c(Cl)cccc3Cl)cccc2c1C(C)(C)O
inactive: [2] | [4] | [5] | [7] | [14] | [15] | [17]
active: [1] 158 µM | [3] 26.8 µM | [6] 37.8 µM | [8] 177 µM | [19] 6.18 µM | [10] 85.7 µM | [11] 0.116 µM | [12] 71.8 µM | [16] 6.28 µM | [18] 41.5 µM | [20] 25.4 µM

COCC(C)OCC(C)OCC(C)O (configuration not stated)
not listed: [20]
inactive: all other assays above

O=C(O)c1ccccc1-n1cc(C(=O)O)c(=O)c2cc(Nc3c(F)cc(F)cc3Cl)c(Cl)cc21
active: [11] 62.3 µM
not listed: [9] | [13] | [20]
inactive: all other assays above

CCOC(=O)O[C@H](C)OC(=O)c1ccc2c(c1)cc(C(=O)NC1CCN(C(C)C)CC1)n2Cc1cc(-c2ccc(Cl)s2)on1
active: [6] 20.9 µM | [9] 51.1 µM | [15] 60 µM | [16] 33 µM
not listed: [20]
inactive: all other assays above

O=c1[nH]sc2ccccc12
active: [3] 33.4 µM | [6] 8.86 µM | [8] 52.8 µM | [11] 51.7 µM | [14] 42.9 µM
not listed: [9] | [13] | [20]
inactive: all other assays above

O=C(Nc1ccc(Cl)cc1)Nc1ccc(Cl)c(Cl)c1
active: [3] 5.89 µM | [11] 2.12 µM
not listed: [9] | [13] | [20]
inactive: all other assays above

O=C(O)c1ccccc1C(=O)OCc1ccccc1
not listed: [9] | [13]
inactive: all other assays above

Cc1ccc2oc(CN(Cc3ccccc3)C(=O)Nc3c(F)cc(F)cc3F)c(-c3ccc(Cl)cc3)c2c1
active: [11] 0.63 µM
not listed: [12] | [19] | [20]
inactive: all other assays above
